{"source": "paper PMC11062922", "about": "(Nature Chemical Biology, 2023)", "design_in_all_cases": "species or system human, MV4-11 + K-562 + COLO205 + SK-N-BE2 + OVCAR-8", "key": {"CSNK1D": {"test_system": "CSNK1D", "details": "read-out: apparent Kd, n = 1"}, "CSNK1E": {"test_system": "CSNK1E", "details": "read-out: apparent Kd, n = 1"}, "MAPK10": {"test_system": "MAPK10", "details": "read-out: apparent Kd, compound concentrations: 100 nM and 1000 nM (sheet 'Samples'), n = 1"}, "MAPK11": {"test_system": "MAPK11", "details": "read-out: apparent Kd, n = 1"}, "MAPK14": {"test_system": "MAPK14", "details": "read-out: apparent Kd, n = 1"}, "MAPK9": {"test_system": "MAPK9", "details": "read-out: apparent Kd, n = 1"}, "MAPKAPK2": {"test_system": "MAPKAPK2", "details": "read-out: apparent Kd, compound concentrations: 100 nM and 1000 nM (sheet 'Samples'), n = 1"}, "NLK": {"test_system": "NLK", "details": "read-out: apparent Kd, n = 1"}, "PRKD2": {"test_system": "PRKD2", "details": "read-out: apparent Kd; compound concentrations: 100 nM and 1000 nM (sheet 'Samples'), CATDS: 5.9855757256393E-2; n = 1"}, "PRKD3": {"test_system": "PRKD3", "details": "read-out: apparent Kd; compound concentrations: 100 nM and 1000 nM (sheet 'Samples'), CATDS: 5.6713144719272697E-2; n = 1"}, "RIPK2": {"test_system": "RIPK2", "details": "read-out: apparent Kd; compound concentrations: 100 nM and 1000 nM (sheet 'Samples'), CATDS: 7.7128877949965702E-2; n = 1"}, "CSNK1A1": {"test_system": "CSNK1A1", "details": "read-out: apparent Kd, n = 1"}, "PKN3": {"test_system": "PKN3", "details": "read-out: apparent Kd; compound concentrations:100 nM and 1000 nM (sheet 'Samples'); n = 1"}, "CLK4": {"test_system": "CLK4", "details": "read-out: apparent Kd; compound concentrations: 100 nM and 1000 nM (sheet 'Samples'), CATDS: 0.40901388179724202; n = 1"}, "CSNK2A2": {"test_system": "CSNK2A2", "details": "read-out: apparent Kd; compound concentrations: 100 nM and 1000 nM (sheet 'Samples'), CATDS: 0.28231341025767498; n = 1"}, "PDXK": {"test_system": "PDXK", "details": "read-out: apparent Kd; compound concentrations: 100 nM and 1000 nM (sheet 'Samples'), CATDS: 0.33190254365372501; n = 1"}, "NQO2": {"test_system": "NQO2", "details": "read-out: apparent Kd; compound concentrations: 100 nM and 1000 nM (sheet 'Samples'), CATDS: 0.189684513322773; n = 1"}, "PIK3CD": {"test_system": "PIK3CD", "details": "read-out: apparent Kd; compound concentrations: 100 nM and 1000 nM (sheet 'Samples'), CATDS: 0.41134743817449698; n = 1"}, "PIP4K2C": {"test_system": "PIP4K2C", "details": "read-out: apparent Kd; compound concentrations: 100 nM and 1000 nM (sheet 'Samples'), CATDS: 7.4110853975201799E-2; n = 1"}, "[1]": {"details": "compound concentrations:100 nM and 1000 nM (sheet 'Samples')"}}, "note": "Read-outs that look alike come from different tables or passages of the source."}
{"smiles": "C[C@H](O)CNc1cc(-c2[nH]c3cccnc3c2-c2ccc(F)cc2)ccn1.Cl", "note": "[RO3206145-001]", "values": [{"measurement": "potency estimated from few doses", "setting": "CSNK1D; compound concentrations: 100 nM and 1000 nM (sheet 'Samples'), CATDS: 0.227277196740168", "result": 36.6, "unit": "nM"}, {"measurement": "potency estimated from few doses", "setting": "CSNK1E; compound concentrations: 100 nM and 1000 nM (sheet 'Samples'), CATDS: 0.13101963616975801", "result": 99, "unit": "nM"}, {"measurement": "potency estimated from few doses", "setting": "MAPK10; CATDS: 6.3561216633857096E-2", "result": 1000, "unit": "nM"}, {"measurement": "potency estimated from few doses", "setting": "MAPK11; compound concentrations: 100 nM and 1000 nM (sheet 'Samples'), CATDS: 0.18420027460355101", "result": 51.5, "unit": "nM"}, {"measurement": "potency estimated from few doses", "setting": "MAPK14; compound concentrations: 100 nM and 1000 nM (sheet 'Samples'), CATDS: 0.188780888737105", "result": 49.4, "unit": "nM"}, {"measurement": "potency estimated from few doses", "setting": "MAPK9; compound concentrations: 100 nM and 1000 nM (sheet 'Samples'), CATDS: 9.6618855435108605E-2", "result": 211, "unit": "nM"}, {"measurement": "potency estimated from few doses", "setting": "MAPKAPK2; CATDS: 0.128658474948743", "result": 103, "unit": "nM"}, {"measurement": "potency estimated from few doses", "setting": "NLK; compound concentrations: 100 nM and 1000 nM (sheet 'Samples'), CATDS: 5.8542673875263601E-2", "result": 1550, "unit": "nM"}, {"measurement": "potency estimated from few doses", "setting": "PRKD2", "result": 1370, "unit": "nM"}, {"measurement": "potency estimated from few doses", "setting": "PRKD3", "result": 1880, "unit": "nM"}, {"measurement": "potency estimated from few doses", "setting": "RIPK2", "result": 441, "unit": "nM"}]}
{"smiles": "Cc1nccc(-c2c(-c3ccc(F)cc3)ncn2CCCN2CCOCC2)n1.Cl", "note": "[SB-282975-A]", "values": [{"measurement": "potency estimated from few doses", "setting": "CSNK1D; compound concentrations: 100 nM and 1000 nM (sheet 'Samples'), CATDS: 0.65749239951041605", "result": 74.7, "unit": "nM"}, {"measurement": "potency estimated from few doses", "setting": "CSNK1E; compound concentrations: 100 nM and 1000 nM (sheet 'Samples'), CATDS: 0.24800542383641", "result": 505, "unit": "nM"}, {"measurement": "potency estimated from few doses", "setting": "MAPK14; compound concentrations: 100 nM and 1000 nM (sheet 'Samples'), CATDS: 0.18964189775036899", "result": 1100, "unit": "nM"}, {"measurement": "potency estimated from few doses", "setting": "MAPKAPK2; CATDS: 0.19328139808162401", "result": 1030, "unit": "nM"}]}
{"smiles": "Fc1ccc(-c2ncn(C3CCNCC3)c2-c2ccnc(Oc3ccccc3)n2)cc1", "note": "[SB-239272]", "values": [{"measurement": "potency estimated from few doses", "setting": "CSNK1A1; [1]", "result": 1380, "unit": "nM"}, {"measurement": "potency estimated from few doses", "setting": "CSNK1D; [1]", "result": 88.7, "unit": "nM"}, {"measurement": "potency estimated from few doses", "setting": "CSNK1E; [1]", "result": 191, "unit": "nM"}, {"measurement": "potency estimated from few doses", "setting": "MAPK11; [1]", "result": 45.4, "unit": "nM"}, {"measurement": "potency estimated from few doses", "setting": "MAPK14; [1]", "result": 12.5, "unit": "nM"}, {"measurement": "potency estimated from few doses", "setting": "MAPK9; [1]", "result": 1110, "unit": "nM"}, {"measurement": "potency estimated from few doses", "setting": "NLK; [1]", "result": 1500, "unit": "nM"}, {"measurement": "potency estimated from few doses", "setting": "PKN3", "result": 2090, "unit": "nM"}]}
{"smiles": "Nc1ncnc2[nH]c(-c3ccccc3)nc12", "note": "[AH5015_KCGS]", "values": [{"measurement": "potency estimated from few doses", "setting": "CLK4", "result": 1090, "unit": "nM"}, {"measurement": "potency estimated from few doses", "setting": "CSNK2A2", "result": 2320, "unit": "nM"}, {"measurement": "potency estimated from few doses", "setting": "PDXK", "result": 1610, "unit": "nM"}]}
{"smiles": "CCCCc1nn2ncccc2c1-c1ccnc(NC2CC2)n1", "note": "[GW684374X]", "values": [{"measurement": "potency estimated from few doses", "setting": "CSNK1D; compound concentrations: 100 nM and 1000 nM (sheet 'Samples'), CATDS: 0.183460166751924", "result": 702, "unit": "nM"}, {"measurement": "potency estimated from few doses", "setting": "CSNK1E; compound concentrations: 100 nM and 1000 nM (sheet 'Samples'), CATDS: 0.13214440190412699", "result": 1590, "unit": "nM"}, {"measurement": "potency estimated from few doses", "setting": "MAPK10; CATDS: 0.138963906660688", "result": 1370, "unit": "nM"}, {"measurement": "potency estimated from few doses", "setting": "MAPK9; compound concentrations: 100 nM and 1000 nM (sheet 'Samples'), CATDS: 0.12372123914536701", "result": 1960, "unit": "nM"}, {"measurement": "potency estimated from few doses", "setting": "NQO2", "result": 655, "unit": "nM"}, {"measurement": "potency estimated from few doses", "setting": "PIK3CD", "result": 178, "unit": "nM"}]}
{"smiles": "CN1CCC(n2cnc(-c3ccc(F)cc3)c2-c2ccnc(NC3CCNCC3)n2)CC1", "note": "[SB-229482]", "values": [{"measurement": "potency estimated from few doses", "setting": "CSNK1A1; compound concentrations: 100 nM and 1000 nM (sheet 'Samples'), CATDS: 7.6615483507767895E-2", "result": 1760, "unit": "nM"}, {"measurement": "potency estimated from few doses", "setting": "CSNK1D; compound concentrations: 100 nM and 1000 nM (sheet 'Samples'), CATDS: 0.231386526780439", "result": 127, "unit": "nM"}, {"measurement": "potency estimated from few doses", "setting": "CSNK1E; compound concentrations: 100 nM and 1000 nM (sheet 'Samples'), CATDS: 0.20184204641009601", "result": 159, "unit": "nM"}, {"measurement": "potency estimated from few doses", "setting": "MAPK10; CATDS: 9.5737343662475993E-2", "result": 810, "unit": "nM"}, {"measurement": "potency estimated from few doses", "setting": "MAPK14; compound concentrations: 100 nM and 1000 nM (sheet 'Samples'), CATDS: 0.239197237832417", "result": 121, "unit": "nM"}, {"measurement": "potency estimated from few doses", "setting": "MAPK9; compound concentrations: 100 nM and 1000 nM (sheet 'Samples'), CATDS: 0.10171878103733301", "result": 682, "unit": "nM"}, {"measurement": "potency estimated from few doses", "setting": "MAPKAPK2; CATDS: 0.108564299414966", "result": 573, "unit": "nM"}, {"measurement": "potency estimated from few doses", "setting": "NLK; compound concentrations: 100 nM and 1000 nM (sheet 'Samples'), CATDS: 8.6878607565958693E-2", "result": 1100, "unit": "nM"}, {"measurement": "potency estimated from few doses", "setting": "PIP4K2C", "result": 2040, "unit": "nM"}]}
